Measurements reported in PubChem BioAssay AID1159580 (chemical genetic matrix, 2015).
Among all 5,500 compounds or so, about 2,000 (36%) were called active. Inconclusive results (about 18%) are left out. Rule as the data show it: active = normalized growth mostly below about 0.91 (no sharp cut-off); inconclusive = no clear call, values can overlap the other calls; inactive = mostly above about 0.92. The list shows a part of the results.

Assay: chemical genetic growth profiling, strain panel (AID 1159580);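 also: tested at 20 µM; growth read once vehicle control cultures reached saturation at 30 °C; 1 = growth at the plate median or of vehicle wells; lower values mean less growth of the strain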
Settings: growth OD

Measured: normalized growth

C=C1C(=O)OC2CC1C(OC(C)=O)C/C(C)=C/CC/C(C)=C/CC[C@]2(C)O (stereo partly specified)
inactive: S. cerevisiae deletion strains, locus YJR043C, strain POL32, stronger effect = lower value 1.04 | S. cerevisiae deletion strains, locus YJR075W, strain HOC1, stronger effect = lower value 0.999 | S. cerevisiae deletion strains, locus YKL009W, strain mrt4, stronger effect = lower value 0.998 | S. cerevisiae deletion strains, locus YKL068W, stronger effect = lower value 1.01 | S. cerevisiae deletion strains, locus YKL085W, strain MDH1 (second series), stronger effect = lower value 0.99 | S. cerevisiae deletion strains, locus YKL085W, strain MDH1, stronger effect = lower value 0.99 | S. cerevisiae deletion strains, locus YKL160W, strain elf1, stronger effect = lower value 0.982 | S. cerevisiae deletion strains, locus YKR001C, strain vps1, stronger effect = lower value 1.02 | S. cerevisiae deletion strains, locus YKR026C, strain gcn3, stronger effect = lower value 0.997 | S. cerevisiae deletion strains, locus YKR091W, strain srl3, stronger effect = lower value 0.981 | S. cerevisiae deletion strains, locus YLL001W, strain dnm1, stronger effect = lower value 0.973 | S. cerevisiae deletion strains, locus YLL026W, stronger effect = lower value 0.987 | S. cerevisiae deletion strains, locus YLL041C, strain sdh2, stronger effect = lower value 0.993 | S. cerevisiae deletion strains, locus YLR027C, strain aat2, stronger effect = lower value 1.01 | S. cerevisiae deletion strains, locus YLR039C, strain RIC1, stronger effect = lower value 0.894 | S. cerevisiae deletion strains, locus YLR058C, strain SHM2, stronger effect = lower value 1.02 | S. cerevisiae deletion strains, locus YLR102C, strain apc9, stronger effect = lower value 1.02 | S. cerevisiae deletion strains, locus YLR221C, strain rsa3, stronger effect = lower value 1.03 | S. cerevisiae deletion strains, locus YLR258W, strain gsy2, stronger effect = lower value 1 | S. cerevisiae deletion strains, locus YLR262C, strain YPT6 (second series), stronger effect = lower value 0.916 | S. cerevisiae deletion strains, locus YLR262C, strain YPT6, stronger effect = lower value 0.858 | S. cerevisiae deletion strains, locus YLR268W, strain sec22, stronger effect = lower value 1 | S. cerevisiae deletion strains, locus YLR320W, strain mms22, stronger effect = lower value 1.03 | S. cerevisiae deletion strains, locus YLR330W, strain CHS5, stronger effect = lower value 1.03 | S. cerevisiae deletion strains, locus YLR342W, strain FKS1 (second series), stronger effect = lower value 0.993 | S. cerevisiae deletion strains, locus YLR342W, strain FKS1, stronger effect = lower value 0.995 | S. cerevisiae deletion strains, locus YLR357W, strain rsc2, stronger effect = lower value 1.02 | S. cerevisiae deletion strains, locus YLR370C, strain arc18, stronger effect = lower value 0.998 | S. cerevisiae deletion strains, locus YLR371W, strain rom2, stronger effect = lower value 1.02 | S. cerevisiae deletion strains, locus YLR384C, strain iki3, stronger effect = lower value 0.997 | S. cerevisiae deletion strains, locus YLR418C, strain cdc73, stronger effect = lower value 1.06 | S. cerevisiae deletion strains, locus YML016C, strain PPZ1, stronger effect = lower value 1.01 | S. cerevisiae deletion strains, locus YML032C, strain rad52, stronger effect = lower value 1.01 | S. cerevisiae deletion strains, locus YML120C, strain ndi1, stronger effect = lower value 0.99 | S. cerevisiae deletion strains, locus YML124C, strain tub3, stronger effect = lower value 1.01 | S. cerevisiae deletion strains, locus YMR058W, strain fet3, stronger effect = lower value 0.99 | S. cerevisiae deletion strains, locus YMR078C, strain ctf18, stronger effect = lower value 1.01 | S. cerevisiae deletion strains, locus YMR125W, strain sto1, stronger effect = lower value 0.973 | S. cerevisiae deletion strains, locus YMR129W, stronger effect = lower value 0.997 | S. cerevisiae deletion strains, locus YMR205C, strain PFK2, stronger effect = lower value 0.985 | S. cerevisiae deletion strains, locus YMR223W, strain ubp8, stronger effect = lower value 1 | S. cerevisiae deletion strains, locus YMR231W, strain pep5, stronger effect = lower value 0.976 | S. cerevisiae deletion strains, locus YMR263W, strain SAP30, stronger effect = lower value 1.01 | S. cerevisiae deletion strains, locus YMR307W, strain GAS1, stronger effect = lower value 0.977 | S. cerevisiae deletion strains, locus YNL067W, strain RPL9B, stronger effect = lower value 1.01 | S. cerevisiae deletion strains, locus YNL071W, strain lat1, stronger effect = lower value 0.996 | S. cerevisiae deletion strains, locus YNL128W, strain TEP1, stronger effect = lower value 1.03 | S. cerevisiae deletion strains, locus YNL153C, strain GIM3, stronger effect = lower value 1.04 | S. cerevisiae deletion strains, locus YNL209W, strain ssb2, stronger effect = lower value 0.991 | S. cerevisiae deletion strains, locus YNL233W, strain BNI4, stronger effect = lower value 1.02 | S. cerevisiae deletion strains, locus YNL248C, strain rpa49, stronger effect = lower value 0.988 | S. cerevisiae deletion strains, locus YNL250W, strain rad50, stronger effect = lower value 1.04 | S. cerevisiae deletion strains, locus YNL271C, strain bni1, stronger effect = lower value 1.02 | S. cerevisiae deletion strains, locus YNL298W, strain CLA4, stronger effect = lower value 1.01 | S. cerevisiae deletion strains, locus YNL307C, strain MCK1, stronger effect = lower value 1.03 | S. cerevisiae deletion strains, locus YNL322C, strain KRE1 (second series), stronger effect = lower value 1.01 | S. cerevisiae deletion strains, locus YNL322C, strain KRE1, stronger effect = lower value 1 | S. cerevisiae deletion strains, locus YNR049C, strain mso1, stronger effect = lower value 0.994 | S. cerevisiae deletion strains, locus YNR052C, strain pop2, stronger effect = lower value 1.01 | S. cerevisiae deletion strains, locus YOL012C, strain htz1 0.807 | S. cerevisiae deletion strains, locus YOL147C, strain pex11, stronger effect = lower value 1.03 | S. cerevisiae deletion strains, locus YOR001W, strain rrp6, stronger effect = lower value 1.01 | S. cerevisiae deletion strains, locus YOR061W, strain CKA2, stronger effect = lower value 1.02 | S. cerevisiae deletion strains, locus YOR069W, strain VPS5, stronger effect = lower value 1.01 | S. cerevisiae deletion strains, locus YOR070C, strain gyp1, stronger effect = lower value 0.995 | S. cerevisiae deletion strains, locus YOR080W, strain dia2, stronger effect = lower value 1.01 | S. cerevisiae deletion strains, locus YOR083W, strain WHI5, stronger effect = lower value 0.985 | S. cerevisiae deletion strains, locus YOR106W, strain vam3, stronger effect = lower value 1 | S. cerevisiae deletion strains, locus YOR136W, strain idh2, stronger effect = lower value 1.02 | S. cerevisiae deletion strains, locus YOR144C, strain elg1, stronger effect = lower value 1.02 | S. cerevisiae deletion strains, locus YOR184W, strain ser1, stronger effect = lower value 1.02 | S. cerevisiae deletion strains, locus YOR265W, strain rbl2, stronger effect = lower value 0.996 | S. cerevisiae deletion strains, locus YOR270C, strain vph1, stronger effect = lower value 0.937 | S. cerevisiae deletion strains, locus YOR290C, strain snf2, stronger effect = lower value 0.961 | S. cerevisiae deletion strains, locus YOR316C, strain cot1, stronger effect = lower value 1.01 | S. cerevisiae deletion strains, locus YPL051W, strain arl3, stronger effect = lower value 1.01 | S. cerevisiae deletion strains, locus YPL078C, strain atp4, stronger effect = lower value 0.96 | S. cerevisiae deletion strains, locus YPL106C, strain sse1, stronger effect = lower value 0.991 | S. cerevisiae deletion strains, locus YPL240C, strain hsp82, stronger effect = lower value 1 | S. cerevisiae deletion strains, locus YPL241C, strain CIN2, stronger effect = lower value 1 | S. cerevisiae deletion strains, locus YPR119W, strain clb2, stronger effect = lower value 1.01 | S. cerevisiae deletion strains, locus YPR141C, strain kar3, stronger effect = lower value 1.01 | S. cerevisiae deletion strains, locus YPR163C, strain tif3, stronger effect = lower value 1 | S. cerevisiae deletion strains, locus YPR167C, strain met16, stronger effect = lower value 1.01 | S. cerevisiae deletion strains, strain wtn01, stronger effect = lower value 1.02 | S. cerevisiae strains, strain wild type, stronger effect = lower value 1.01
